Hit rate of the full screen: of about 65,000 compounds, about 2,100 (3.2%) showed an effect of 50% or more. The median lay at about -52%. The list comes from a sample in which strong results are over-represented; it also holds similar structures and randomly drawn compounds.
The compounds below were run on Plasmodium falciparum (assay: Screen against P. falciparum Asexual Blood Stage (ABS), at 5uM). Conditions: tested at 5 uM.
Assay type: functional, Dd2

Structure (SMILES) | INHIBITION [%]
Cc1c[nH]nc1C1CCCN1Cc1nccn1C (stereo not given) | 57.3
O=c1[nH]c(NC2CCCC2)nc2nccc(-c3cccs3)c12 | 56.6
O=C(NCC1(Sc2ccccc2)CC1)c1ccc(=O)[nH]n1 | -22.5
CNS(=O)(=O)c1cccc(C(C)NCc2cccc(C)c2C)c1 (stereo not given) | 69.7
Cc1noc(C)c1C(=O)N1CCC(Nc2cccnn2)CC1 | -19.3
COCc1cn(C2CCN(CCC(C)c3ccccc3)CC2)nn1 (stereo not given) | -46.3
CCCN1CCc2c(C(=O)N(C)Cc3ccccn3)nn(C)c2C1 | -23.7
CCc1ccc(CN2Cc3nccn3CC(CN3CCOCC3)C2)o1 (stereo not given) | -23.9
Cc1nc(CN2CCCC(NCc3ccc4ccccc4c3)C2)no1 (stereo not given) | -9.17
c1cc(CN2C[C@@H]3OCCN(CC4CC4)[C@@H]3C2)n[nH]1 | 7.58
Cc1cccc(C2(CNC(=O)C(C)NC(N)=O)CCCC2)c1 (stereo not given) | 69.9
COc1ccc(CNCc2c(C(C)C)nn(C)c2N(C)C)cn1 | -26.4
COCCC(=O)N1CC2(CCN(Cc3ccccc3Cl)CC2)C1 | 0.294
Cc1ccc(CNCC2CCN(CC(O)c3ccccc3)CC2)o1 (stereo not given) | 62.5
CC1CCCN1C1CCN(C(=O)c2cccc(-c3ccoc3)c2)CC1 (stereo not given) | 53.6
COc1cccc(CN2CCCCCC2c2cccs2)c1O (stereo not given) | 3.59
CC(C)N1CCC2(C=C(C(=O)N(C)C)c3ccccc32)CC1 | -3.5
CC(C(=O)Nc1ccccc1F)S(C)(=O)=O (stereo not given) | -75.4
c1cc(-c2nc3c(c(NCCc4c[nH]cn4)n2)CCNCC3)ccn1 | -225
COCC(=O)Nc1ccnc(OCCN(C)C)c1 | -59.7
CN(C)CC1(O)CCN(S(=O)(=O)c2cccc(F)c2)C1 (stereo not given) | 66.7
COc1ccc(CN(C)C(=O)CN2CC(n3cccn3)C2)cc1F | 26.7
O=C(c1ccc(-n2cccn2)c(F)c1)N1CCCN2CCCC2C1 (stereo not given) | -23.2
Cc1cccc(COC[C@@]23CCC[C@@H]2CN(S(=O)(=O)N(C)C)C3)n1 | -12.3
COc1ccc(C(C)NC(=O)C2CCN(S(C)(=O)=O)CC2)cc1C (stereo not given) | -118
Cc1noc(C)c1CN1C(=O)[C@@H]2CC[C@H]1CN(Cc1cccnc1N)C2 | -49.1
Cc1nn(C)c(C)c1-c1ccnc(N(C)Cc2nc(C(C)C)no2)n1 | 66.3

Structure (SMILES) | INHIBITION [%]
O=C1N(Cc2ccccc2F)CCCC12CCN(C1CCSCC1)C2 (stereo not given) | 34.2
CCC(CO)N(Cc1ccsc1)Cc1cccc(O)c1 (stereo not given) | 67.6
CCCNC(c1cccnc1)c1ccc(F)c(C)c1 (stereo not given) | 57.9
COCC1(C(=O)N[C@H]2CN(c3ccnc(C)c3)C[C@@H]2C2CC2)CCC1 | -51.7
COc1ccccc1CNC(=O)COc1c(C)n(C)ccc1=O | -82.3
CCn1cc(C(=O)N2CCCC(c3noc(C)n3)C2)cn1 (stereo not given) | -71.8
CN(C)C(=O)CN1CCCC(c2nccnc2-c2cccc(Cl)c2)C1 (stereo not given) | 6.94
Fc1ccccc1CC1CCN(Cc2cscn2)CC1 | 45
Cc1nnc2n1CCN(CCS(=O)(=O)c1ccc(Cl)cc1)C2 | -194
O=C(Cc1ccsc1)N1C[C@H]2CCC[C@@]2(COCc2ccccn2)C1 | -116
O=C(Nc1nccs1)NC1CCN(Cc2ccccc2)CC1 | 28.3
CN(Cc1ccoc1)C(=O)Cn1ncc(N(C)C)cc1=O | -36.7
O=S(=O)(c1ccccc1)N1CCC2(CCCN2Cc2ccccc2Cl)C1 (stereo not given) | -129
Cc1cc(C)n(CC(C)NCCn2nc(C)c(Cl)c2C)n1 (stereo not given) | -48.1
CN(Cc1noc(C2CC2)n1)C1CCN(Cc2nnc(C3CC3)o2)C1 (stereo not given) | -122
COc1ccc(NC(=O)c2nc3ccccc3n(C)c2=O)cc1OC | -33.5
CC(C)c1ccc(NC(=O)Cn2cc(I)cn2)cc1 | -19
O=C1[C@@H]2CC[C@@H](CN(c3ncnc4ccsc34)C2)N1CC1CC1 | -85.4
CC1(C)CC(N(Cc2ccccc2)Cc2cccnc2)CC(C)(C)N1 | 54.6
COc1cc2c(cc1CNC(=O)C(C)n1ccnc1C(C)C)CCC2 (stereo not given) | 60.2
CN(C)c1ncc(-c2ccc(C(N)=O)cc2)c(C2CCNC2)n1 (stereo not given) | -37.9
Cc1nc2cc(C3CCN(Cc4ccccc4F)C3)nn2c(O)c1C (stereo not given) | 50.3
Cc1cccn2cc(CN3CCCC(O)C3)nc12 (stereo not given) | -34.8
Cc1cccc(CN2CCC3(CCN(Cc4ccccn4)C3)C2=O)c1 (stereo not given) | 27.8
Cc1cc(C(=O)N2CCc3nc4sc(C)cc4c(=O)n3CC2)on1 | -73.5
COCCNC(=O)CN(C)C(C)c1nc(C)no1 (stereo not given) | -63.5
CN(C)CC(=O)N1CC2(CCN(S(=O)(=O)c3ccccc3)C2)C1 | -21

Structure (SMILES) | INHIBITION [%]
COc1ccc(CN2CCCC2)cc1Oc1ccc(NC(C)=O)cc1 | -44.6
Clc1cc(NCc2ccncc2)nc2[nH]ccc12 | 64.9
CCS(=O)(=O)NC[C@]12COC[C@H]1CN(Cc1ccsc1)C2 | 19.6
Cn1ccnc1CN1CCCC1CCc1ccccc1 (stereo not given) | 37.6
Cn1cc([C@@H]2CN(S(C)(=O)=O)C[C@H]2N)c2ccncc21 | 16.8
CCOC(=O)C1CCN(C(=O)CN2CCCC2c2cc(C)no2)CC1 (stereo not given) | -126
Cc1nn(C)c(N2CCOCC2)c1CNCc1ccnn1C | -222
COc1ccc(OCCc2sc(C3(O)CCCNCC3)nc2C)cc1 (stereo not given) | 5.84
Cc1ccsc1C(Cc1ccccc1)NC(=O)CNC(=O)C1CC1 (stereo not given) | 69.9
O=C(c1cccs1)N1CCCC2(COCCN(c3cccnc3)C2)C1 (stereo not given) | 4.74
Cc1cnc(N2CCC3(CC2)CC3CNC(=O)C2CCC2)nc1 (stereo not given) | -57.8
CCC(C)n1c(SCC(=O)N2CCOCC2)nc2cc(C)[nH]c2c1=O (stereo not given) | -77
CCN(CC1CCOC1)S(=O)(=O)Cc1cc(Cl)ccc1OC (stereo not given) | 59.1
O=C1C(N2CC[C@@H](O)C2)CCCN1Cc1cccc(C(F)(F)F)c1 (stereo not given in full) | -51.6
COc1cc(C)sc1C(=O)NCCC(=O)N(C)c1ccccc1 | 33.9
Cn1ccnc1CN1CCCN(C(=O)CC(C2CC2)C2CC2)CC1 | -16.7
CC(C)(O)CCc1cccc(C(=O)NCc2cnn3cccnc23)c1 | -126
COC(=O)c1cc(C(=O)N2CCCC(C)C2)n(-c2ccccc2)n1 (stereo not given) | 50.2
CC(=O)Nc1ccc(C(=O)N(C)Cc2ccc(F)cc2F)s1 | -10.9
CC1CCCN(S(=O)(=O)NCCNC(=O)c2ncccc2O)C1 (stereo not given) | -122
CCc1ccc(S(=O)(=O)N2CCN(CCn3ccnc3)CC2)cc1 | -45.4
COCCN(Cc1cccs1)c1nc(CCN)nc2ccccc12 | 62.2
Cc1cccc(C(=O)N2CCC[C@]3(C[C@@H](OCC4CC4)CO3)C2)n1 | -156
CCN1CCN(CCNC(=O)c2ccn(-c3ccc(F)cc3)n2)CC1 | -11.4
Cn1nc(CN2CCCC2)c2c1CN(CC1CC1)CC2 | -16.8
CC(=O)N1CCN(CCNS(=O)(=O)c2cc(F)cc(F)c2)CC1 | -113
O=C(NC1CCCN(CCCc2ccccc2)C1)C1=CCCCC1 (stereo not given) | 2.46

Structure (SMILES) | INHIBITION [%]
NC(=O)CN1CCCC(c2nccnc2Oc2cccc(F)c2)C1 (stereo not given) | -47.7
C[C@@H]1CN(C2CCN(Cc3nn(C)c4cccc(Cl)c34)CC2)C[C@H](C)O1 | -9.68
Cc1ccc(-c2cc(C(F)(F)F)nc(N3CCOCC3)n2)s1 | -17.2
O=c1cc(CN2CCCCC2c2cccc(F)c2)[nH]c2ncnn12 (stereo not given) | -27.8
Cc1cc(NC(=O)C(C)N2CCN(c3ccc(C#N)cc3F)CC2)no1 (stereo not given) | -124
CC1Cc2cc(-c3cncn3CC(=O)NC(C)(C)C)ccc2N1C (stereo not given) | 54.2
CCC(=O)N(CCC(=O)O)Cc1ccc(F)c(F)c1 | -62.6
Cc1ccc(CN2CC[C@@]3(O)CCN(S(=O)(=O)N(C)C)C[C@H]3C2)cc1C | 53.6
CCc1cc(N2CCC3(CCCNC3=O)C2)nc(N2CCOCC2)n1 (stereo not given) | -56.1
O=C(NCCN1CCCCC1)c1scnc1Cl | -130
CC(C)N1CCC(CNC(=O)CCc2cc(F)ccc2F)C1 (stereo not given) | 7.8
Cc1nccn1-c1ccc(N2CCC(NC(C)CC(C)C)CC2)cc1 (stereo not given) | 30.2
CCC[C@@H]1CN(C(=O)c2cc(-c3cccs3)n(C)n2)C[C@H]1N(C)C | -63
O=C(CSC1=NS(=O)(=O)c2cc(F)ccc2N1)Nc1ccc(Cl)c(Cl)c1 | -21.5
COc1cc(C)sc1C(=O)NCCC(=O)N(C)Cc1ccccc1 | 59.3
COc1cc(CNCCc2cnn(C)c2)cc2c1OCCO2 | -7.17
CN1CCCC2(CCN(S(=O)(=O)c3ccc(-c4cnco4)s3)C2)C1=O (stereo not given) | -16.8
CC(=O)N1CCC(n2ccc(-c3cnc(NCC(C)C)nc3)n2)CC1 | -32.2
Cc1ccc(O)c(CNCC(C)c2nc3ccccc3o2)n1 (stereo not given) | 63.2
COc1ncccc1CNCc1c(C(C)C)nn(C)c1N(C)C | 11
Cn1cc(NC(=O)N2CCC(OCc3ccccc3)CC2)ccc1=O | 43.6
CNC(=O)c1ccc(CNc2ccncc2Cl)cc1 | -24.6
CC(Cn1ccnc1)NC(=O)C1(c2ccc(F)cc2)CC1 (stereo not given) | -96.5
Cc1cccn2cc(CN3CCCC(c4ccn[nH]4)C3)nc12 (stereo not given) | -34

From ChEMBL document CHEMBL4513216, “Probing the Open Global Health Chemical Diversity Library for Multistage-Active Starting Points for Next-Generation Antimalarials” (ACS Infect Dis, 2020)
